Structures are written as SMILES. Active and inactive are the calls of the source. Entries that show only a call come without a potency. Calls come from the whole dose curve; as a rule, active = well fitted activation curve with a large enough effect in the repeat runs; inconclusive = weak or mixed curves; inactive = flat fitted curve, though single readings scatter.

Chain of KiSS-1 receptor (Homo sapiens) (Q969F8 whole entry, looked up): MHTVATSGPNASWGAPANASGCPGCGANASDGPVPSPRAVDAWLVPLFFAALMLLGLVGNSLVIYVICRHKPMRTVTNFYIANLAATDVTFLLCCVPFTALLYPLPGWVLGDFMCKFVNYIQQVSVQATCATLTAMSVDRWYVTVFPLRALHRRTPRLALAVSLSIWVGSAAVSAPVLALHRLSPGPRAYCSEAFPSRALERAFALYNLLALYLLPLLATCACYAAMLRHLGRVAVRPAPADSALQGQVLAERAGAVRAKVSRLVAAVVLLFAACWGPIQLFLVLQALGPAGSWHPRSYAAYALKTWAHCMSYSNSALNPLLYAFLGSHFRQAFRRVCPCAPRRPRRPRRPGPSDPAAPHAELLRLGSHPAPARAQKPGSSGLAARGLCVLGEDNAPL

This assay concerns the target KiSS-1 receptor (Homo sapiens) (UniProt Q969F8). Nature of the assay: Human kisspeptin (KISS1R) small molecule agonists, calcium flux assay in KISS1R-HEK293 cells (AID 1920064). The following applies: KISS1R-HEK293, calcium flux fluorescence, agonist; series mostly up to 76.8 µM. The text has this: National Center for Advancing Translational Sciences [NCATS]
Division of Preclinical Innovation [DPI]
U.S. Environmental Protection Agency [EPA]
National Institutes of Environmental Health Sciences [NIEHS]
National Toxicology Program [NTP]
U.S. Food and Drug Administration [FDA]
Kisspeptin and its receptor KISS1R play key roles in mammalian reproduction due to their involvement in the onset of puberty and control of the hypothalamic-pituitary-gonadal axis such as regulates GnRH release from the hypothalamus. The kisspeptin/KISS1R system also plays a direct role in peripheral organs (including the ovary, testis, uterus, and placenta) and is implicated in reproductive diseases such as miscarriage and polycystic ovary syndrome (PCOS). Abnormal KISS1R activity is associated with abnormal puberty, infertility, endometriosis, and hormone-dependent tumors. The KISS1 receptor (KISS1R, also called GPR54), a G-protein-coupled receptor (GPCR), acts (through phospholipase C) to increase intracellular inositol trisphosphate and then release intracellular calcium stores. Cell-based KISS1R-HEK293 assay is using HEK293 cells that have been genetically engineered to express the human KISS1R, which activity can be measured by calcium signaling. A compound/drug can activate (agonist) KISS1R that can be monitored by levels of intracellular calcium.
KISS1R-HEK293 cells developed by Codex Corp contain human KISS1R gene, which was stably integrated into HEK 293 cells. The compound activation can be detected by fluorescence intensity via calcium flux assay. This cell line has been used to screen the Tox21 10K compound library to identify agonists of KISS1R.
KISS1R-Hek293 cells were dispensed at 1500 cells/4uL/well in 1536-well black wall/clear bottom plates using a multidrop dispenser. After the assay plates were incubated at a 37 C/5% CO2 incubator for 18 hours, 4 microL of Calcium Dye Solution was added to each well. The plates were incubated at 37 C for 1 hour. And then 23 nL of compounds dissolved in DMSO, positive controls, or DMSO only was transferred to the assay plate by a pin tool station. The fluorescence intensity in the plates was measured using FDSS 7000EX kinetic plate reader with a filter set of Ex/Em=480/540 for 3 min at 1 sec intervals. Each test compound was measured at 15 concentrations and in triplicates.
For the molecule `COc1ccc(COC(C)=O)cc1`, the Potency result was “inactive”.

Take `O=c1[nH]cnc2[nH]ncc12`: the Potency result is “inactive”.

With `c1ccc2c(c1)CCC2`, the Potency result is “inactive”.

As to `C=C(C)C(=O)OCCOCCOCCOC(=O)C(=C)C`, the Potency entry is “inactive”.

Consider `CCCCCCCOC(=O)c1ccccc1C(=O)OCCCCCCC`, for which the Potency result was “inactive”.

Regarding `CCCOC(=O)C(C)O` (stereo not given), the Potency result is “inactive”.

Turning to `COCCCOc1ccnc(CS(=O)c2nc3ccccc3[nH]2)c1C` (stereo not given), the Potency entry is “inactive”.

Turning to `CO[C@@]1(NC(=O)CSC[C@@H](N)C(=O)O)C(=O)N2C(C(=O)O)=C(CSc3nnnn3C)CS[C@@H]21`, the Potency result is “inactive”.

On to `C(=C\c1ccccc1)/c1ccccc1`, for which the Potency entry is “inactive”.

Regarding `COc1nc(N)nc2nc[nH]c12`, the Potency result was “inactive”.

As to `CC(C)[C@@H]1CC[C@@H](C)CC1=O`, the Potency entry is “inactive”.

For `CCN(CCO)c1cccc(C)c1`, the Potency result is “inactive”.

As for `CC1CCc2nccnc21` (stereo not given), the Potency entry was “inactive”.

With `OC1CCCC1`, the Potency result is “inactive”.

Consider `O=C(O)c1cc2ccccc2nc1C(=O)O`, for which the Potency entry is “inactive”.

Turning to `CCCSSCCC`, the Potency entry is “inactive”.

Consider `CC/C=C\CCOC(=O)CCCCC`, for which the Potency entry was “inactive”.

Regarding `CC(C)CC(O)Cc1ccccc1` (stereo not given), the Potency entry is “inactive”.

Turning to `CCCCCCCCC(=O)OCC`, the Potency entry is “inactive”.

On to `CCOC(=O)C(C)Oc1ccc(Oc2cnc3cc(Cl)ccc3n2)cc1` (stereo not given), for which the Potency result was “inactive”.

Regarding `CN(C)/N=N/c1nc[nH]c1C(N)=O`, the Potency result is “inactive”.

Turning to `CC(C)C1CCC(O)CC1` (stereo not given), the Potency entry was “inactive”.

Regarding `Oc1c(Cl)ccc(Cl)c1Cl`, the Potency result is “inactive”.

For the molecule `O=Nc1ccc(Nc2ccccc2)cc1`, the Potency entry is “inactive”.

As for `N=C(N=C(N)N)N1CCOCC1`, the Potency entry is “inactive”.

Take `Nc1cc(=O)[nH]c(N)n1`: the Potency result was “inactive”.

As for `Cc1cccc2c1ccc1ccccc12`, the Potency entry is “inactive”.

For `CC(C)c1ccc(C=O)cc1`, the Potency result was “inactive”.

Consider `CC(C)(CCC(=O)O)C(=O)O`, for which the Potency result was “inactive”.

Regarding `COc1cccc2c1C(=O)c1c(O)c3c(c(O)c1C2=O)C[C@@](O)(C(C)=O)C[C@@H]3O[C@H]1C[C@H](N)[C@H](O)[C@H](C)O1`, the Potency result is “inactive”.

`C1CCC2OC2C1` (stereo not given): the Potency entry is “inactive”.

Regarding `CC(=O)CC(=O)Nc1ccc2[nH]c(=O)[nH]c2c1`, the Potency entry is “inactive”.

Turning to `CCOC(=O)[C@H](CCc1ccccc1)N[C@@H](C)C(=O)N1Cc2ccccc2C[C@H]1C(=O)O`, the Potency result is “inactive”.

On to `CCCCOCCOCCOCCO`, for which the Potency entry is “inactive”.

For `O=C1Nc2ccccc2C1(c1ccc(O)cc1)c1ccc(O)cc1`, the Potency result was “inactive”.

Regarding `CC(C)OCCO`, the Potency entry was “inactive”.

`CCN(CC)CC(=O)Oc1ccc(NC(C)=O)cc1`: the Potency entry is “inactive”.

With `CCCC/C=C\CCCCCCCCCC=O`, the Potency result was “inactive”.

`O=C(O)CCS`: the Potency entry was “inactive”.

On to `COCCCOc1cc(C[C@@H](C[C@H](N)[C@@H](O)C[C@H](C(=O)NCC(C)(C)C(N)=O)C(C)C)C(C)C)ccc1OC`, for which the Potency entry was “inactive”.
